Artemis inh = inhibitors of human Artemis endonuclease activity. inhibition, % at 10 µM. recombinant Artemis, quenched FAM hairpin cleavage fluorescence. 0.78% of 30,000 active. Q96SD1. AID 686954;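 active means at 10 µM dose, at least 30% inhibition, measured as corrected fluorescence normalized to stimulator and neutral control wells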
Target sequence (Q96SD1 whole entry, looked up): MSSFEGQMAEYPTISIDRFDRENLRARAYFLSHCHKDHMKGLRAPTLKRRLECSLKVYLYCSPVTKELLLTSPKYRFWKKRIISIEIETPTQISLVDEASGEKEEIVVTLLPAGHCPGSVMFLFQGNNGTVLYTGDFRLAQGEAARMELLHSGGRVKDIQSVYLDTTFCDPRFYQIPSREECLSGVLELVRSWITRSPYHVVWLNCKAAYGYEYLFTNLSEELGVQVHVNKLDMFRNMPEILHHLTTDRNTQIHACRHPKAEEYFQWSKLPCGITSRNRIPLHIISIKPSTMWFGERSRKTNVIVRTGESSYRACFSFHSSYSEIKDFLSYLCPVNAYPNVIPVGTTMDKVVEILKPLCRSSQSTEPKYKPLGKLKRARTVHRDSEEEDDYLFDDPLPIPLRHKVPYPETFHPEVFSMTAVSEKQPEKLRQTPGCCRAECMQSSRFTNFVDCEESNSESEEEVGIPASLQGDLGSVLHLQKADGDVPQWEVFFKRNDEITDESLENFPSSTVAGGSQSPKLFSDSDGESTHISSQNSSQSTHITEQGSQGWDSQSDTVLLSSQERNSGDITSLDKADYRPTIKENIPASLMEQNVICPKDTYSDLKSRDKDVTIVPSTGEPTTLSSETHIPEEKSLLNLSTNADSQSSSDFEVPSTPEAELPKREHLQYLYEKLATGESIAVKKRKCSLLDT
* hit, by the source's call. Many of the other results were omitted from the sample, so hits are more common in it than they were.

SMILES | Artemis inh
CCC(c1nnnn1Cc1ccco1)N(CCc1ccccc1)Cc1cc2cc(C)ccc2[nH]c1=O (centres undefined) | 14
COc1ccc(C(=O)Nc2ccc(N3CCCC3)cc2)cc1 | 62*
CCc1ccc2[nH]c(=O)c(CN(Cc3ccccc3)Cc3nnnn3Cc3ccco3)cc2c1 | 21
CC1CN(C2CCN(C(=O)COc3ccc(Cl)cc3)CC2)CC(C)O1 (centres undefined) | -1
Cc1[nH]c2ccccc2c1C(c1ccccn1)c1c(C)[nH]c2ccccc12 | -4
CCN(CC)C(=O)C(=O)N/N=C/c1cccs1 | 53*
CC(C)(C)C(=O)Nc1ccc(C(=O)NNC(=O)Cc2ccccc2)cc1 | 2
Cc1ccc(NS(=O)(=O)c2ccc(NC(=O)c3cccc(NC(=O)C(C)C)c3)cc2)cc1 | -1
Cc1cc(C)n(-c2nc(C)nc(NCc3ccccc3)n2)n1 | -2
COC(=O)Nc1snnc1C | 0
O=C(Cn1cnc2c(cnn2-c2ccc(F)cc2)c1=O)OCc1ccccc1 | -1
Cc1cc(C)c2cc(CN(CCO)Cc3nnnn3Cc3ccc(F)cc3)c(=O)[nH]c2c1 | 1
Cc1ccc2[nH]c(=O)c(CN(Cc3ccc4c(c3)OCO4)Cc3nnnn3Cc3ccco3)cc2c1 | 35*
Cc1ccc(S(=O)(=O)N(C)CCCC(=O)n2nc(C)cc2C)cc1 | 0
C#CCSc1nnc(-c2cc3c(C(F)(F)F)nn(C)c3s2)n1C | 20
CC1=C(OC(=O)c2ccccc2)C(C)(C)C(c2ccc(Br)cc2)OC1=O (centres undefined) | 0
COc1cc(C=O)ccc1OCCOCCOc1c(C)cc(Cl)cc1Cl | 4
Cc1ccc(NCN2C(=O)c3ccccc3C2=O)c(C)c1 | -9
Cc1nc(NC(=O)c2cc3c(C)nn(-c4ccccc4)c3s2)sc1C(=O)Nc1ccccc1 | 83*
CC1CCCC(NC(=O)COC(=O)CCC2CCCC2)C1C (centres undefined) | -2
Cc1ccc(C(=O)c2ccccc2C(=O)O)s1 | 9
c1ccc(-c2nc3c(ccc4ccccc43)[nH]2)nc1 | 44*
COc1ccc(O)c(/C=N/NC(=O)CSc2nnc(C)n2-c2ccccc2)c1 | 0
Cc1cc(C)c2cc(CN(Cc3ccc4c(c3)OCO4)Cc3nnnn3Cc3ccco3)c(=O)[nH]c2c1 | 40*
Cc1ccc(CO/N=C\Cc2snc(Sc3ncc(C(F)(F)F)cc3Cl)c2C#N)cc1 | 3
SMILES | Artemis inh
CC1(C)C(=O)Nc2ccccc2N1C(=O)COC(=O)c1ccc(Cl)c(S(=O)(=O)NCc2ccccc2)c1 | 8
Cc1cc(Cl)cc(Br)c1OCCNCC(C)O (centres undefined) | 31*
CCOC(=O)N1CCN(C(=O)c2ccc(N3C(=O)c4ccccc4C3=O)cc2)CC1 | -7
O=c1c2ccccc2nc(-c2ccco2)n1/N=C/c1ccccc1O | -2
Cc1ccc(C(=O)N2CCN(c3ccc([N+](=O)[O-])c(NCc4ccco4)c3)CC2)cc1 | 31*
Cc1cc(OCC(=O)Nc2ccc(N3CCCC3)cc2)cc(C)c1Cl | 66*
Oc1c(Br)cc(Br)cc1/C=N/c1nc2c(s1)CCCC2 | -2
O=c1[nH]c(-c2ccccn2)nc2ccccc12 | 15
CNC(=S)NNC(=O)COc1cccc(C)c1C | 9
Cc1ccc(N(CC(=O)N/N=C/c2cccs2)S(C)(=O)=O)cc1Cl | -5
Cc1nc(NCCc2ccccc2F)c(C#N)c(C)c1[N+](=O)[O-] | 3
Nc1ccc(SC(F)(F)F)cc1C(=O)c1ccccc1 | 0
COCCNC(=O)c1c(N)n(CCC2=CCCCC2)c2nc3ccccc3nc12 | 11
O=C(COc1ccc(Cl)cc1Cl)NCCC1=CCCCC1 | 8
CCCC(=O)Nc1ccc(N2CCCCC2)cc1 | -6
COC(=O)[C@@H]1[C@@H](C#N)C2(c3ccccc3-c3ccccc32)N(c2ccc(Cl)cc2)N1C#N | 40*
O=C(Cn1cnc2c(cnn2-c2ccc(F)cc2)c1=O)NCC1CCCO1 (centres undefined) | 33*
COCc1cc(C)nc(OCC(=O)N/N=C\c2cc(C)n(-c3cccc(C(F)(F)F)c3)c2C)c1C#N | 1
Cc1ccc(NC(=O)CCSc2nnnn2-c2ccc3c(c2)OCO3)cc1C | -7
Cc1nn(-c2ccc(F)cc2)c2sc(C(=O)N3CCCCCC3)cc12 | 6
Cc1nnc(C)n1/N=C/c1cccn1C | 2
COc1ccc(OC)c(-n2c(C)ccc2-c2ccc(S(C)(=O)=O)cc2)c1 | 7
Cc1cccc(-n2cnc(C(=O)NC3CCCCCC3)c2)n1 | -5
Cc1cc(=S)n(-c2ccccc2)n1C | 5
CCOC(=O)N1CCN(c2ccc(C(=O)c3ccccc3)cc2F)CC1 | 0
SMILES | Artemis inh
Cc1csc(NC(=O)Cc2c[nH]c3ccccc23)n1 | -3
CCN(CCO)c1ccc(-n2c(N)c(C(=O)OC)c3nc4ccccc4nc32)cc1 | -4
O=[N+]([O-])CC(=Nc1ccc(Cl)cc1)N/N=C\c1oc(O)c2ccccc12 | 35*
CCOc1nc(Nc2ccc(OC)c(Cl)c2)nc(N2CCN(c3ccc(OC)cc3)CC2)n1 | 1
O=C(Oc1cccc(NC(=O)c2ccccc2Cl)c1)c1ccc([N+](=O)[O-])cc1 | 22
O=C(CSc1ncnc2c1nnn2-c1ccc(F)cc1)NCC1CCCO1 (centres undefined) | 0
Cn1cccc1CC(=O)N/N=C\c1cccs1 | -4
COCc1c(C(=O)N2CCN(c3ccc(C(F)(F)F)cn3)CC2)oc2ccccc12 | 1
CCOc1ccc(C(=O)Nc2ccc(N3CCCC3)cc2)cc1 | 27

Screening results (PubChem BioAssay)
